# Reference: ChEMBL document CHEMBL5598561, “ASAP - In vitro binding kinetics” (2024)
# Target: Nonstructural protein 3 (Zika virus) (UniProt A0A024AXB9)
# Conditions: PRVABC59, Concentration 10.0 uM
# Nonstructural protein 3 (Zika virus), sequence (A0A024AXB9 as listed by the source): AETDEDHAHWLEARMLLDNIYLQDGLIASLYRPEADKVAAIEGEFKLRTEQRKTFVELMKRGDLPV
structure (smiles),measurement,setting,value
CC(C)(C)c1cc(Br)cc(C(=O)Nc2ccc3c(c2)CNC3)c1,pKD,"Immobilization level 10000.0 pg/mm2, Rmax 22.0 pg/mm2, ka 615092.383 M-1s-1, kd 1.528 1/s",5.61
same,pKD,"Immobilization level 12000.0 pg/mm2, Rmax 78.0 pg/mm2, ka 256799.727 M-1s-1, kd 0.952 1/s",5.43
same,pKD,"Immobilization level 13000.0 pg/mm2, Rmax 43.0 pg/mm2, ka 306862.061 M-1s-1, kd 1.159 1/s",5.42
O=C(Nc1ccc2c(c1)CNC2)c1cc(Cl)nc2[nH]ncc12,pKD,"Immobilization level 10000.0 pg/mm2, Rmax 24.0 pg/mm2, ka 257771.158 M-1s-1, kd 2.862 1/s",4.96
same,pKD,"Immobilization level 12000.0 pg/mm2, Rmax 48.0 pg/mm2, ka 216828.153 M-1s-1, kd 2.008 1/s",5.03
same,pKD,"Immobilization level 13000.0 pg/mm2, Rmax 31.0 pg/mm2, ka 263772.69 M-1s-1, kd 2.044 1/s",5.11
Cn1cc(CNC(=O)[C@H](Nc2ccc3c(c2)CNC3)c2cc(Cl)cc(C3CC3)c2)cn1,pKD,"Immobilization level 10000.0 pg/mm2, Rmax 44.0 pg/mm2, ka 376767.851 M-1s-1, kd 0.158 1/s",6.38
same,pKD,"Immobilization level 12000.0 pg/mm2, Rmax 64.0 pg/mm2, ka 164221.498 M-1s-1, kd 0.09 1/s",6.26
same,pKD,"Immobilization level 13000.0 pg/mm2, Rmax 64.0 pg/mm2, ka 253337.321 M-1s-1, kd 0.133 1/s",6.28
O=C(Nc1ccc2c(c1)CNC2)c1cncc(-c2ccccc2)c1,pKD,"Immobilization level 4900.0 pg/mm2, Rmax 10.0 pg/mm2, ka 220188.498 M-1s-1, kd 3.981 1/s",4.74
same,pKD,"Immobilization level 5500.0 pg/mm2, Rmax 48.0 pg/mm2, ka 177152.77 M-1s-1, kd 5.77 1/s",4.49
O=C(Nc1ccc2c(c1)CNCCO2)c1cc(Cl)cc2[nH]ncc12,pKD,"Immobilization level 10000.0 pg/mm2, Rmax 42.0 pg/mm2, ka 416936.25 M-1s-1, kd 0.968 1/s",5.63
same,pKD,"Immobilization level 12000.0 pg/mm2, Rmax 47.0 pg/mm2, ka 414358.163 M-1s-1, kd 0.643 1/s",5.81
same,pKD,"Immobilization level 13000.0 pg/mm2, Rmax 56.0 pg/mm2, ka 373791.933 M-1s-1, kd 0.809 1/s",5.67
O=C(Nc1ccc2c(c1)CNC2)c1nccc2[nH]ncc12,pKD,"Immobilization level 12000.0 pg/mm2, Rmax 10.0 pg/mm2, ka 215121.382 M-1s-1, kd 2.565 1/s",4.92
O=C(Nc1ccc2c(c1)CNC2)c1cc(Cl)ccc1OC1CCCC1,pKD,"Immobilization level 12000.0 pg/mm2, Rmax 40.0 pg/mm2, ka 319034.623 M-1s-1, kd 3.897 1/s",4.91
O=C(Nc1ccc2c(c1)CNC2)c1c[nH]c2ncc(F)cc12,pKD,"Immobilization level 5500.0 pg/mm2, Rmax 31.0 pg/mm2, ka 181164.217 M-1s-1, kd 6.639 1/s",4.44
N[C@H]1CCc2cc(NC(=O)c3cc(Cl)cc4[nH]ncc34)ccc21,pKD,"Immobilization level 12000.0 pg/mm2, Rmax 40.0 pg/mm2, ka 202508.522 M-1s-1, kd 3.352 1/s",4.78
same,pKD,"Immobilization level 13000.0 pg/mm2, Rmax 32.0 pg/mm2, ka 287481.012 M-1s-1, kd 4.268 1/s",4.83
O=C(Nc1ccc2c(c1)CN(CC(F)F)C2)c1cc(Cl)cc2[nH]ncc12,pKD,"Immobilization level 5500.0 pg/mm2, Rmax 11.0 pg/mm2, ka 80918.609 M-1s-1, kd 0.287 1/s",5.45
NCCCCc1ccc(NC(=O)c2cc(Cl)cc3[nH]ncc23)cc1,pKD,"Immobilization level 10000.0 pg/mm2, Rmax 4.0 pg/mm2, ka 200640.001 M-1s-1, kd 1.917 1/s",5.02
same,pKD,"Immobilization level 12000.0 pg/mm2, Rmax 9.0 pg/mm2, ka 275409.297 M-1s-1, kd 4.372 1/s",4.8
same,pKD,"Immobilization level 13000.0 pg/mm2, Rmax 11.0 pg/mm2, ka 186293.866 M-1s-1, kd 4.24 1/s",4.64
N#Cc1ccc(Cl)c(C(=O)Nc2ccc3c(c2)CNC3)c1,pKD,"Immobilization level 10000.0 pg/mm2, Rmax 28.0 pg/mm2, ka 455778.547 M-1s-1, kd 4.384 1/s",5.02
same,pKD,"Immobilization level 12000.0 pg/mm2, Rmax 32.0 pg/mm2, ka 264828.882 M-1s-1, kd 2.458 1/s",5.03
same,pKD,"Immobilization level 13000.0 pg/mm2, Rmax 23.0 pg/mm2, ka 313770.073 M-1s-1, kd 2.521 1/s",5.09
Cc1cccc(CNc2ccc(Cl)cc2C(=O)Nc2ccc3c(c2)CNC3)n1,pKD,"Immobilization level 10000.0 pg/mm2, Rmax 24.0 pg/mm2, ka 19887.988 M-1s-1, kd 1.214 1/s",4.21
same,pKD,"Immobilization level 12000.0 pg/mm2, Rmax 8.0 pg/mm2, ka 63837.388 M-1s-1, kd 0.552 1/s",5.06
same,pKD,"Immobilization level 13000.0 pg/mm2, Rmax 43.0 pg/mm2, ka 14963.881 M-1s-1, kd 1.059 1/s",4.15
O=C(Nc1ccc2c(c1)CNC2)c1cc(F)cc2[nH]ncc12,pKD,"Immobilization level 10000.0 pg/mm2, Rmax 50.0 pg/mm2, ka 86776.347 M-1s-1, kd 0.122 1/s",5.85
same,pKD,"Immobilization level 12000.0 pg/mm2, Rmax 119.0 pg/mm2, ka 21922.372 M-1s-1, kd 0.021 1/s",6.01
same,pKD,"Immobilization level 13000.0 pg/mm2, Rmax 93.0 pg/mm2, ka 46087.669 M-1s-1, kd 0.088 1/s",5.72
O=C(Nc1ccc(C2CCNCC2)cc1)c1cc(Cl)cc2[nH]ncc12,pKD,"Immobilization level 10000.0 pg/mm2, Rmax 4.0 pg/mm2, ka 163257.858 M-1s-1, kd 0.446 1/s",5.56
same,pKD,"Immobilization level 12000.0 pg/mm2, ka 318291.503 M-1s-1, kd 0.429 1/s",5.87
same,pKD,"Immobilization level 13000.0 pg/mm2, ka 203161.324 M-1s-1, kd 0.494 1/s",5.61
Cn1ncc2c(C(=O)Nc3ccc4c(c3)CNC4)cc(Br)cc21,pKD,"Immobilization level 10000.0 pg/mm2, Rmax 23.0 pg/mm2, ka 300646.199 M-1s-1, kd 0.327 1/s",5.96
same,pKD,"Immobilization level 12000.0 pg/mm2, Rmax 66.0 pg/mm2, ka 115064.14 M-1s-1, kd 0.186 1/s",5.79
same,pKD,"Immobilization level 13000.0 pg/mm2, Rmax 35.0 pg/mm2, ka 218446.798 M-1s-1, kd 0.273 1/s",5.9
O=C(Nc1ccc2c(c1)CNC2)c1cc(Br)cc2[nH]c(C3CCOCC3)nc12,pKD,"Immobilization level 10000.0 pg/mm2, Rmax 36.0 pg/mm2, ka 49989.202 M-1s-1, kd 0.558 1/s",4.95
same,pKD,"Immobilization level 12000.0 pg/mm2, Rmax 42.0 pg/mm2, ka 41393.875 M-1s-1, kd 0.2 1/s",5.32
same,pKD,"Immobilization level 13000.0 pg/mm2, Rmax 57.0 pg/mm2, ka 35403.894 M-1s-1, kd 0.403 1/s",4.94
Cc1cc(CN)cc(NC(=O)c2cc(Cl)cc3[nH]ncc23)c1,pKD,"Immobilization level 10000.0 pg/mm2, Rmax 32.0 pg/mm2, ka 317735.356 M-1s-1, kd 1.709 1/s",5.27
same,pKD,"Immobilization level 12000.0 pg/mm2, Rmax 41.0 pg/mm2, ka 352403.171 M-1s-1, kd 1.092 1/s",5.51
same,pKD,"Immobilization level 13000.0 pg/mm2, Rmax 26.0 pg/mm2, ka 657032.757 M-1s-1, kd 1.65 1/s",5.6
NCCc1ccc(NC(=O)c2cc(Cl)cc3[nH]ncc23)cc1,pKD,"Immobilization level 10000.0 pg/mm2, Rmax 37.0 pg/mm2, ka 181570.157 M-1s-1, kd 4.215 1/s",4.63
same,pKD,"Immobilization level 12000.0 pg/mm2, Rmax 45.0 pg/mm2, ka 212645.467 M-1s-1, kd 3.181 1/s",4.83
same,pKD,"Immobilization level 13000.0 pg/mm2, Rmax 31.0 pg/mm2, ka 239123.399 M-1s-1, kd 3.643 1/s",4.82
O=C1Cc2c(cc(Br)cc2C(=O)Nc2ccc3c(c2)CNC3)N1,pKD,"Immobilization level 10000.0 pg/mm2, Rmax 28.0 pg/mm2, ka 911035.824 M-1s-1, kd 0.165 1/s",6.74
same,pKD,"Immobilization level 12000.0 pg/mm2, Rmax 50.0 pg/mm2, ka 582104.975 M-1s-1, kd 0.125 1/s",6.67
same,pKD,"Immobilization level 13000.0 pg/mm2, Rmax 39.0 pg/mm2, ka 879294.654 M-1s-1, kd 0.141 1/s",6.79
